An excerpt weighted towards active compounds, which were near 3.7% of everything screened.
tim23-1 inh: growth inhibitors of tim23-1 mutant yeast, primary screen, luminescence, uHTS; S. cerevisiae tim23-1 growth, BacTiter-Glo luminescence, 24 h; inhibition, % at 20 µM; hit rate 1.3% among 330,000;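 active means growth inhibition of the mutant yeast at or above 50%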;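 further: temperature-sensitive mutant grown at 25 °C; plate controls were DMSO-treated mutant yeast for no effect and medium wells lacking yeast for full effect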
TIM10 inh: growth inhibitors of isogenic TIM10 control yeast, primary screen, counter-screen for tim10-1 yeast inhibitor project, luminescence, uHTS; S. cerevisiae TIM10 strain growth, BacTiter-Glo luminescence, 24 h; inhibition, % at 10 µM; hit rate 1.4% among 330,000; AID 463195, 2010;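 active means inhibition of 40% or more at the single tested concentration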;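 further: wild-type TIM10 isogenic control strain grown at permissive 25 °C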
Rce1 inh: yeast Rce1p protease inhibitors, primary screen, biochemical, fluorescence, cell-free homogeneous; hit rate 0.27% among 290,000; CAAX prenyl protease 2 (Saccharomyces cerevisiae (strain ATCC 204508 / S288c)), Q03530; yeast membranes, quenched prenylated peptide cleavage fluorescence; calls only;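 active means fall in fluorescence gain of 50% or more versus controls, with final raw signal at or below 3038400; inconclusive means same 50% fall but final raw signal above 3038400; inactive means fall in fluorescence gain under 50%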;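 further: plate controls were neutral control wells for no effect and wells lacking membranes for full effect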
Target sequence (Q03530 whole entry, looked up): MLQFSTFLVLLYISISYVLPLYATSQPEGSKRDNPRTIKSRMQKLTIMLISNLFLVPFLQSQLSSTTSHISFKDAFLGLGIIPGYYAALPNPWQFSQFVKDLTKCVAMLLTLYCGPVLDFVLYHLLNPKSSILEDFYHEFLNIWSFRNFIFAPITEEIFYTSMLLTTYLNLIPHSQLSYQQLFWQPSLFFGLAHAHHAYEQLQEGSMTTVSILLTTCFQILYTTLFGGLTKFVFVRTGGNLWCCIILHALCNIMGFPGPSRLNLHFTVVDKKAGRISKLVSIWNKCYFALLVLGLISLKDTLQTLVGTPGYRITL
tim10-1 inh: growth inhibitors of tim10-1 mutant yeast, primary screen, luminescence, uHTS. hit rate 2.2% among 330,000. S. cerevisiae tim10-1 ts strain growth, BacTiter-Glo, 24 h. inhibition, % at 20 µM;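 active means inhibition of at least 40%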;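 further: mutant grown at 25 °C; 0% = DMSO wells with yeast and 100% = wells holding no yeast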
PfHsp90 yeast 2: growth inhibition of PfHsp90-expressing yeast, primary screen, antimalarial PfHsp90 inhibitor project, S. cerevisiae, BacTiter-Glo luminescence, single point, set 2. AID 504621, 2011. hit rate 0.32% among 310,000. inhibition, % at 9.4 µM. BacTiter-Glo ATP, 48 h; yeast lacking PDR1 and PDR3 efflux regulators;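 active means every replicate shows inhibition above about 80%, whatever the replicate mean, limit read from the data; inconclusive means mean inhibition reaches the set limit but some replicate falls short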;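 further: 0% = DMSO neutral controls and 100% = 20 µM radicicol positive controls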
* = called active by the depositor; i = inactive; ? = inconclusive; . = not tested or not shown; + = active, no number.

SMILES	tim23-1 inh	TIM10 inh	Rce1 inh	tim10-1 inh	PfHsp90 yeast 2
Cc1ccc(CNC(=O)CN2C(C)CCCC2C)cc1 (configuration not stated)	5.2	-7.9	i	-7.1	1.0
O=C(O)CCc1ccc(-c2cccs2)n1Cc1ccco1	19.0	20.5	+	18.9	-30.4
O=[N+]([O-])c1cccc(-c2noc(COc3ccccc3)n2)c1	8.6	-0.9	i	-0.8	3.4
COc1ccccc1N1CCN(C(=O)c2cc(-c3ccc(F)cc3)on2)CC1	49.3	27.5	i	30.3	-3.2
Cc1ccc(CN2CCN(/N=C\c3cccc([N+](=O)[O-])c3)CC2)cc1	8.5	-2.1	i	16.4	-6.4
CCCCCn1c(SCC(=O)c2ccccc2)nc2cc(C(=O)NCC3CCCO3)ccc2c1=O (configuration not stated)	.	.	.	.	-38.1
O=C(CNC(=O)C1CCCCC1)OCC(=O)c1ccc(Br)cc1	7.6	11.1	i	-15.6	6.8
CC(NC(=O)CCN1C(=O)c2ccccc2C1=O)c1ccccc1 (configuration not stated)	-2.1	3.9	i	-1.7	-15.9
CCCCCC(=O)N(O)C1CC(=O)N(c2ccccc2)C1=O (configuration not stated)	18.7	18.1	i	25.7	105.3*
CCn1cc(/C=C(\NC(=O)c2ccccc2Cl)C(=O)N2CCOCC2)c2ccccc21	-4.4	10.7	+	6.7	-2.6
COc1nc(-c2ccccc2)ccc1-c1noc(-c2ccccc2F)n1	-16.6	-0.2	+	-14.5	1.7
COc1cccc(CC(O)CC2c3c(cc4c(c3OC)OCO4)CCN2C)c1 (configuration not stated)	.	.	.	.	-1.6
O=C(CN1CCN(c2ncc(C(F)(F)F)cc2Cl)CC1)NCCNc1ncc(C(F)(F)F)cc1Cl	12.6	-100.5	i	19.1	99.9*
c1ccc2c(c1)ncc1cccn12	1.5	-2.6	i	-9.9	0.6
COc1ccccc1-c1cc(-c2cc(Cl)ccc2O)n[nH]1	17.0	11.3	i	20.5	.
C/C(=N\Nc1nc2ccccc2s1)c1ccc(Br)s1	25.6	25.5	i	22.9	115.0*
CC(C)C(C)(C#N)NC(=O)CN1C(=O)NC2(CCCc3ccccc32)C1=O (configuration not stated)	-11.6	-9.1	i	-16.8	-10.3
COc1ccc(NC(=O)NC2(C(=O)N3CCOCC3)CCCCC2)cc1	-1.9	-4.1	i	-7.6	-1.5
Cc1ccc(CNC(=O)c2cc(-c3ccccc3)nn2CC2CC(c3cccc([N+](=O)[O-])c3)=NO2)cc1 (configuration not stated)	17.8	-26.3	+	-17.7	7.9
CC(=O)c1cccc(N(C(=O)Cn2nnc3ccccc32)C(C(=O)NCC2CCCO2)c2ccc(N3CCOCC3)cc2)c1 (configuration not stated)	17.6	-4.0	i	9.1	.
Cc1nn2c(NCCN(C)C)c3c(nc2c1-c1ccccc1)CCCC3	8.8	16.4	+	14.0	21.0
Nc1nnnn1/N=C/c1cccc(OCc2ccccc2Cl)c1	14.2	16.8	+	20.8	.
CCOCCCNC1=C(Cl)C(=O)c2ccccc2C1=O	44.9	30.3	i	35.9	107.4*
O=C(COC(=O)c1c(F)cccc1F)c1ccc[nH]1	-2.1	-29.9	i	0.2	.
Cc1cc(C)c2cc(C#N)c(NCCCNC(=O)CCC(=O)O)nc2c1	9.9	2.2	+	12.2	.
SMILES	tim23-1 inh	TIM10 inh	Rce1 inh	tim10-1 inh	PfHsp90 yeast 2
COc1ccc(-c2ccc3oc(-c4ccsc4)c(-c4ccc(Br)nc4)c3c2)cc1	4.2	0.5	.	-2.0	.
CC(c1ccco1)N(C(=O)c1ccccc1F)c1ccccn1 (configuration not stated)	12.7	10.9	i	12.8	31.1
Cc1cc(N2CCN(C(c3ccccc3)c3ccccc3)CC2)n2ncnc2n1	14.2	12.1	+	17.9	.
COc1cc(NC(=O)CSc2nnc3c(n2)[nH]c2ccc(S(=O)(=O)NC(C)C)cc23)cc(OC)c1OC	1.6	-10.7	i	-4.3	0.1
N#CC1(Nc2ccccc2)C(=O)Nc2ccccc21 (configuration not stated)	19.2	-7.4	i	11.8	5.7
COCc1nc2ccccc2n1Cc1c(F)cccc1Cl	1.0	6.7	i	25.7	.
CC(C)=CCc1c2c(c3occ(-c4ccc(O)c(O)c4)c(=O)c3c1O)C=CC(C)(C)O2	.	.	.	.	101.9*
COc1ccccc1-c1sc2cc3c(cc2c1-c1ccc(O)cc1)OCO3	49.5	14.0	.	-10.0	107.4*
OC1CCN(C(c2ccc3ncccc3c2)c2nnnn2C2CCCCC2)CC1 (configuration not stated)	7.4	10.4	+	18.6	1.0
CC(CNC(=O)Cn1ccc2cc(S(=O)(=O)N3CCCC3)ccc21)c1ccccc1 (configuration not stated)	19.0	9.6	i	4.5	-26.4
OCC1OC(n2cnc3c(NCc4ccco4)ncnc32)C(O)C1O (configuration not stated)	.	.	.	.	-50.9
COc1ccccc1CC(=O)Nc1ccc2c(C)cc(=O)oc2c1	-1.1	5.9	+	5.1	7.2
CC1(c2cccc(Br)c2)NC(=O)N(CC(=O)Nc2ccc(F)cc2)C1=O (configuration not stated)	-9.9	10.4	i	-38.5	20.7
COC(=O)Cc1c(C)c2ccc(OCC(C)=O)c(C)c2oc1=O	7.2	4.8	i	12.7	-24.5
Cc1cc(C)c2c(N=NN(C)C)[nH]nc2n1	-4.1	-1.7	i	2.2	103.9*
CCN(C(=O)COc1ccc2ccc(=O)oc2c1)C1CCCCC1	23.2	10.3	.	3.6	-4.0
Clc1ccc2[nH]c3c(c2c1)CCc1cn[nH]c1-3	20.6	28.3	i	-0.4	110.2*
CN1CCN(C(c2ccccn2)c2cc(Cl)c3cccnc3c2O)CC1 (configuration not stated)	33.9	-38.0	i	-23.4	103.2*
COc1cc2[nH]c3c(=O)n(CCN4CCOCC4)cnc3c2cc1OC	12.7	-11.1	+	-2.3	-7.6
COc1cccc(C2CC(c3ccc(Br)cc3)=NN2C(=O)c2ccncc2)c1OC (configuration not stated)	46.3	19.0	+	39.1	0.0
COc1ccc2oc(-c3ccccc3)c(C(=O)N3CCOCC3)c2c1	39.5	4.4	+	28.9	-1.8
O=C(Nc1ccc(F)cc1)C1CC2CCC1C2 (configuration not stated)	17.4	-3.4	i	18.7	-7.8
CC(=O)Nc1ccc(NC(=O)[C@@H]2CCCN2S(=O)(=O)c2ccc3c(c2)OCCO3)cc1	1.7	9.2	i	9.6	-11.0
COc1ccc(CNC(=O)c2ccccc2NS(C)(=O)=O)cc1	8.3	5.5	+	13.8	23.0
CN(C)C(=O)COc1ccc2ccc(=O)oc2c1	14.9	8.8	+	0.9	0.9
c1ccc(-c2csc(Nc3cccnc3)n2)nc1	3.4	24.6	i	0.8	-1.0

Compound activity: PubChem, several laboratories
